Data: PubChem BioAssay (NCI)
The panel holds about 83,000 compounds, 20% with a hit somewhere; the sample as a whole holds those more often.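 Percent growth is the endpoint: 0 to 100 indicates growth inhibition (40 means 60% inhibition), 0 means no net growth, and negative values indicate cell death.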 The source made the active and inactive calls.

The molecules below were run on SNB-75 CNS (assay: NCI-60 one-dose screen, 48 h (100 = growth as untreated, 0 = no growth, -100 = all killed)). Details: 10 µM unless noted.
Procedure: Growth inhibition of the SNB-75 human tumor cell line is measured as a screen for anti-cancer activity. Cells are grown in 96 well plates and exposed to the test compound for 48 hours. Compounds are tested at a single concentration, which is 10^-5 M for most compounds. The reported endpoint is percent growth (GI% or GIPRCNT), where numbers from 0 - 100% represent growth inhibition, and numbers from -100% - 0 represent cell death. For example, a value of 40 represents 60% growth inhibition. A value of 0 means no net growth occurred over the course of the experiment. A value of -40 indicates 40% of cells at the beginning of the experiment died by the end of the experiment. A value of -100 means all cells are dead at the end of the experiment.
NCI-60 Human Tumor Cell Lines Screen was performed using the standard one-dose NCI protocol, which is described in more detail at https://dtp.cancer.gov/discovery_development/nci-60/default.htm.
Compounds with GIPRCNT values below 10 were considered active. Activity score was based on GIPRCNT using the following formula: […]
Score is 0 for GIPRCNT values of 100 or above, 50 for GIPRCNT values of 0, and 100 for GIPRCNT values of -100.

SMILES | growth
O=C1N/C(=C\c2ccccc2)c2ncccc21 | 91.8% (inactive)
CCCOC(=O)c1ccc2c(c1)[N+](=O)C(C(=O)c1ccccc1)=C(C(F)(F)F)[N+]2=O | -98.5% (active)
CSc1nnc(-c2sc3nnc(-c4ccccc4)c(-c4ccccc4)c3c2O)o1 | 78.4% (inactive)
Cn1c2ccccc2c2nn(C(=O)c3ccccc3)c(=O)nc21 | 105% (inactive)
Cc1nc2cc(Nc3nc(NCCO)nc(Nc4ccc(F)cc4)n3)ccc2n1Cc1ccccc1 | 102% (inactive)
COc1c(O)c2c3c(c1OC)-c1ccccc1CC3N(S(=O)(=O)c1ccc(C)cc1)CC2 (stereo not given) | 22.8% (inactive)
Cc1nn(-c2ccccc2)c2nc3nc4c(c(N)c3c(-c3ccc(Cl)cc3)c12)CCC4 | 86.2% (inactive)
CC(=O)Nc1ccc(S(=O)(=O)N/N=C\c2ccc(Cl)c(Cl)c2)cc1 | 81.7% (inactive)
COc1cc(C(=O)N(C(C)C)C2CCCCC2)cc(OC)c1OC | 87.6% (inactive)
COc1cccc(C2C3=C(COC3=O)N(CCO)c3cc4c(cc32)OCO4)c1 (stereo not given) | -19.9% (active)
O=C1CCC(N2C(=O)c3cccc(NCCOCCOCCNC(=O)c4cc5c(o4)C(=O)c4ccccc4C5=O)c3C2=O)C(=O)N1 (stereo not given) | -98.2% (active)
O=C1c2ccccc2-c2nnc(-c3ccc(Br)cc3)cc21 | 36.9% (inactive)
COc1ccc(Cn2c(Br)c3c(c2-c2cc(OC)c(OC)c(OC)c2)CCc2sc(N)nc2-3)cc1 | -0.745% (active)
FC(F)(F)c1ccc2c(c1)n1cnnc1c1nncn21 | 103% (inactive)
Clc1nc(-c2ccccn2)nc2sc3c(c12)CCCCCC3 | 85% (inactive)
O=C(C[Si](CC(=O)c1cccc(C(F)(F)F)c1)CC(=O)c1cccc(C(F)(F)F)c1)c1cccc(C(F)(F)F)c1 | 90.8% (inactive)
CC(C)N1CCN(c2ccc(OC[C@H]3CO[C@](Cn4cncn4)(c4ccc(Cl)cc4Cl)O3)cc2)CC1 | 89.7% (inactive)
COc1ccc(NC(=O)COc2ccccc2)c(C(N)=O)c1 | 11.5% (inactive)
COc1ccc(/C=C/C(=O)N2CCC(O)CC2)cc1OC1CCCC1 | 90.2% (inactive)
Cc1ccc(N(CSc2ccc(Cl)cc2)CSc2ccc(Cl)cc2)cc1 | 106% (inactive)

SMILES | growth
CC1SC(c2ccc(Cl)cc2)N(CCc2cccs2)C1=O (stereo not given) | -9.5% (active)
COC(=O)C1C2CC3c4[nH]c5cc(OC)ccc5c4CCN3CC2CC(OC2CCCCO2)C1OC (stereo not given) | 84.4% (inactive)
CCCCCCCCCCCCCCNc1nc(CO)ncc1-c1ccc(C(F)(F)F)cc1 | 74.2% (inactive)
O=C(NC1CC1)c1cc2n(n1)CC(c1ccccc1)N2 (stereo not given) | 91.2% (inactive)
COc1ccc(/C=C2\CN(Cc3cn(CCCNc4ccnc5cc(Cl)ccc45)nn3)C/C(=C\c3ccc(OC)c(OC)c3)C2=O)cc1OC | 42.6% (inactive)
CN1CCN(CCCn2c3c(sc4ncccc43)c(=O)n3nnc(-c4ccccc4)c23)CC1 | 73.8% (inactive)
CCOC(=O)c1c(Cl)c2c(n1Cc1ccc(OC)cc1)-c1oncc1CCC2 | 75% (inactive)
Clc1ccc2c(c1)C[C@H]1C[C@@H](c3cccs3)N2O1 | 101% (inactive)
Cc1ccc(-c2c3c(N)c4c(nc3nc3c2c(C)nn3-c2ccccc2)CCCC4)cc1 | 97.2% (inactive)
CCCCC1COc2cccc3c(SCC(=O)N(C)c4cccc5ccccc45)cc[n+]1c23 (stereo not given) | 104% (inactive)
O=C(Nc1ccccc1)Oc1cccc2cccnc12 | 83% (inactive)
Cc1ccc(S(=O)(=O)c2ccc3[nH]c(=O)[nH]c(=O)c3c2)cc1 | 92.4% (inactive)
CC(=O)Nc1ccccc1-c1n[nH]c(=O)[nH]c1=O | 90.3% (inactive)
CC(C)(C)[Si](C)(C)OC1[C@@H](COC(N)=O)O[C@@H](n2cnc3c(N)ncnc32)[C@H]1O[Si](C)(C)C(C)(C)C (stereo not given in full) | 99.4% (inactive)
COc1cccc(OC(=O)c2ccccc2)c1OC(=O)c1ccccc1 | 55.3% (inactive)
COc1ccc(C2SC(C)C(=O)N2CCc2cccs2)cc1OC (stereo not given) | 69.1% (inactive)
COc1cc(OCc2cccc(-c3ccc(C(O)c4nccs4)cc3)c2C)cc(OC)c1C=O (stereo not given) | 69.6% (inactive)
O=C1NC(=S)S/C1=C\c1cccc([N+](=O)[O-])c1 | 83.8% (inactive)
CC1CCCCN1S(=O)(=O)c1ccc(CN=C=S)cc1 (stereo not given) | 69.3% (inactive)
COc1cccc(C2C3=C(COC3=O)N(CCO)c3cc4c(cc32)CCC4)c1 (stereo not given) | -19.2% (active)
